Several values for one entry are separate records, joined by “and”; a condition that tells them apart may be missing. Equal values may be shown once. This is part of a sample that, as a whole, favours compounds with a hit. Of some 83,000 tested, about 20% had one in any assay.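 Results are percent growth after 48 hours of single-concentration exposure. 100 means growth as in untreated cells, lower positive values show inhibition; negative values down to -100 show cell death.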 Activity calls are given as the source filed them. How the source made its calls: active means growth percent below 10; inactive means the rest.

This test has as its system MDA-MB-468 breast. Nature of the test: NCI-60 one-dose screen, 48 h (100 = growth as untreated, 0 = no growth, -100 = all killed). As to conditions: 10 µM unless noted.
With `CCOc1ccccc1C(=O)N1CCN(c2cc(Cl)cc(Cl)c2)CC1`, the growth was 3.92% (active).

As to `O=C(CSc1nc2ccccc2[nH]1)Nc1cccc(Cl)c1`, the growth is 113% (inactive).

As for `COc1ccccc1/C=C/C(=O)c1nnn(-c2ccc(F)cc2)c1C`, the growth is 38.2% (inactive).

`COc1ccc(S(=O)(=O)n2c3ccccc3n3ncc(-c4nnc(C)o4)c23)cc1`: the growth is -19.5% (active).

As for `CCN(CC)CCCC(Nc1c2ccc(Cl)cc2nc2ccc(OC)cc12)c1ccc(Cl)cc1` (stereo not given), the growth was -78.5% (active).

For `NNC(=O)Nc1ccccc1`, the growth is 104% (inactive).

For the compound `CCOC(=O)c1[nH]c(C)c(C(C)=O)c1C`, the growth is 87.2% (inactive).

Turning to `CCn1cc(C(=O)N/N=C/c2ccccc2)c(=O)c2cc(F)c(N3CCNC(C)C3)c(F)c21` (stereo not given), the growth was 30.4% (inactive).

On to `CCCCOc1ccc(/C=C2/SC(N3CCCC3)=NC2=O)cc1`, for which the growth was 93.1% (inactive).

Consider `C[C@H](C(=O)N[C@@H](Cc1ccc(-c2ccccc2)cc1)C(=O)NC1CC(C)(C)NC(C)(C)C1)c1ccc(-c2ccccc2)c(F)c1`, for which the growth was -65.9% (active).

Regarding `Cc1scc2c1N(C(=O)CN1CCN(C)CC1)c1ccccc1NC2=O`, the growth was 101% (inactive).

On to `Cc1cc(O)c(C(C)C)cc1N=O`, for which the growth is 62.6% (inactive) and 104% (inactive).

For the compound `CCOc1ccc(/C=N\N2CCCCCC2)cc1OCC`, the growth was 111% (inactive).

Regarding `COc1cc2c3c(n(CCCNC4CCCC4)c(=O)c2cc1OC)-c1cc2c(cc1C3=O)OCO2`, the growth was 70.9% (inactive).

With `O/N=C/c1cccs1`, the growth is 106% (inactive).

In the case of `COc1ccc(/C=C2\N=C(Nc3ccccc3)N(NC(=O)c3ccccn3)C2=O)cc1`, the growth was 97.2% (inactive).

Regarding `COc1ccc(CNc2c3ccccc3nc3ccccc23)cc1F`, the growth was -18.7% (active).

For `COc1cc(NC(=O)CCl)ccc(=O)c1`, the growth was 75.6% (inactive).

In the case of `Cc1ccc(NC(=O)c2sc3nc4c(cc3c2N)C(=O)CCC4)cc1C`, the growth was 50.7% (inactive).

Take `O=C(Nc1ccc(F)cc1)Nc1ccccc1CNc1nc(Nc2ccc(OCCN3CCCC3)cc2)ncc1Cl`: the growth is -44.1% (active).

Take `CCc1cccc(-c2ccccc2)c1`: the growth is 106% (inactive).

`COc1ccccc1Nc1nc(-c2cc3cccc(C(F)(F)F)c3oc2=O)cs1`: the growth was -2.43% (active).

On to `CCCCCCCCCCCCCCCCCCSC(=N)N`, for which the growth was 67.8% (inactive).

Turning to `O=C1C(c2c(O)[nH]c3ncccc23)=Nc2ccccc21`, the growth is 42.6% (inactive).

With `CC(Br)C(Br)c1cc2c(cc1Br)OCO2` (stereo not given), the growth was 96.8% (inactive).

With `COc1cc(/C=C2\CN(S(=O)(=O)c3ccc(C)cc3)C/C(=C\c3cc(CN4CCOCC4)c(O)c(OC)c3)C2=O)cc(CN2CCOCC2)c1O`, the growth is -45.9% (active).

For `NC(=O)SCC(=O)Nc1ccc(S(N)(=O)=O)cc1`, the growth was 91.4% (inactive).

For `C[C@@H](Oc1cc(-n2cnc3ccc(CN4CCN(C)CC4)cc32)sc1C(N)=O)c1ccccc1C(F)(F)F`, the growth is 6.59% (active).

In the case of `Cc1nc2sc(C(=O)Nc3cccc(Cl)c3C)c(N)c2cc1C(O)c1ccccc1` (stereo not given), the growth is 18.5% (inactive).

Take `COc1ccc(-c2cc3cnc4ccccc4c3oc2=O)cc1`: the growth is 99.8% (inactive).

For `COc1cc2nc(-c3ccc(C(F)(F)F)cc3)cc(OCCN3CCC(O)CC3)c2cc1OC`, the growth is 81.1% (inactive).

For `C=CC(=O)NC(=O)Nc1ccccc1Cl`, the growth is 30.4% (inactive).

As to `O=C(CSc1nc2sc3c(c2c(=O)n1-c1ccc(Cl)cc1)CCCC3)NNC(=O)Nc1ccc(Cl)c(C(F)(F)F)c1`, the growth is -42.4% (active).

Take `C=C1C(=O)O[C@@H]2C[C@@H](C)[C@H](OC)CC(=O)[C@](C)(OC(C)=O)C[C@H](OC(=O)/C(C)=C\C)[C@@H]12`: the growth is 54.5% (inactive).

For `O=C1C=CC2=C3c4cc(O)c(O)cc4CC3(O)COC2=C1O` (stereo not given), the growth is 102% (inactive).

On to `CN1CCN(c2ccc(-c3cnc4c(-c5csc6ccccc56)cnn4c3)cc2)CC1`, for which the growth was -26.8% (active).

As for `CCCCCCC12CCC(=O)N1CCc1cncn12` (stereo not given), the growth was 85% (inactive).

Consider `CCNCc1ccncc1`, for which the growth is 96.9% (inactive).

For `[2H]c1cc2c(c([2H])c1F)/C(=C/c1[nH]c(C)c(C(=O)NCCN(CC)CC)c1C)C(=O)N2`, the growth is 118% (inactive).

`CC(=O)c1cc(C(=O)N2c3ccccc3Sc3ccccc32)n2c1ccc1ccccc12`: the growth was 50.6% (inactive).
